Experimental data reported in the supplement of paper PMC6555819.

System: VDR:RXRa (NR concentration 270 nM, RXRa partner concentration 90 nM)
Assay: PBM binding z-score (relative to random genomic background probes); higher = stronger binding; sequences stand for … in GC…GCGATTGACAGCGTAGAATGAAGG
Procedure: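 Protein-binding microarray (Agilent 4x180K custom design, double-stranded 60-nt probes: 5' GC cap, 34-nt variable region, 24-nt constant primer region; full probe sequence given). Purified or IVT nuclear receptor:RXRα heterodimers (3:1 NR:RXRα, mostly 270:90 nM) or homodimers were incubated for 1 h in PBS with 2% milk and no ligand, then detected with Alexa488 antibodies. Fluorescence from o1-orientation probes (~5 replicates averaged) was converted to z-scores against 500 random hg19 background probes. Variable regions are seed direct-repeat (DR0–DR5) sites, all their single-nucleotide variants and half-site ablations.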

Sequence | PBM binding z-score
CCTAGCAGGCCAATCTGGGCCACTCAAGGCTTGA | -0.783
ACTGTTAGTTGAGACGAGGGCAACCGATAGGTTG | 0.595
TCATATAGGTAATACAGGTGAATGTCGGCATCTA | 1.3
CAGCCTTGGTCAGGGCCAGTATAGGAGGAACGTT | -0.707
CCTCTTAGTTGACCATAAGGGCAACCGAAGCTCG | 0.969
GTACAAAGGTGAATAGGTCGTTGATGAGTAGGCG | 2.18
ACTAGTTGGTCAGCTGAGGTCCCACACAATTCGG | -0.0724
TGAATGAGGTTATCAGATCAGGGAACGTTGCAAA | 1.04
TCAGACAGGTGAACGTAACTCAGGTACGCAGTCG | 0.682
AGTCAAAGTTCAGGACCAGGTAACGTAAAGCACG | 2.41
GCTGCTAGGTCAACTGACGGTCAGCTAAAGCTCG | 1.88
CGTACAAGGTCAAGGTCAGTGAAAGAGACTCGAA | 4.98
CCGAGTAGGTTAGGGGGCATTCAGGCAACGGTGA | 2.93
CTCGAAAGGTCGTGCTCAGGTGAGAATACCAAAC | 3.39
ACAGACAGGTGAGTGAAGGTAACGCAGCTGGACG | -0.28
CCTATTAGTTGACCATAAGGGCGACCGAAGCTCG | 0.426
CCTTACGGGTCACGAGGGTATAGCACGACGAGCG | 5.04
ATCTCTAGGTAAAGATAGTTCCGTGAATGCAAAT | -0.0941
CCTACTGGGCCAATCAGAGGTCATTGATCATATG | 4.12
AGAACGAGGGCAATGTGTTGATAGCACGGGTGGC | 0.824

Sequence | PBM binding z-score
GGAACGAGTGCAAAGTTGATAGCATCTGTCGACG | 1.49
TCTTGTTGATCAATAGAGGTTAAGAAAGTGCGCT | 1.69
GCGACTGGGGCATCAGCAGGTCACCATAACTTAA | 1.75
TCATATAGGTAAACAGGAGAAAGTCCGTAAGTTA | 0.716
CCTATTAGTTGACCATACGGGCAACCGAAGCTCG | 0.598
CGAACTAGGTCAGAACACGACAGTGAAGGATGAT | 0.217
TAGCCTAGGTCATGCCGGCCAGTATAGTGTCGGC | 1.95
ACTTACGGGTCAACGAGGATATAGCACGCGTATA | 6.51
CCTATTAGTTGACCATAAAGGCAACCGAAGCTCG | 0.841
GGTCGGAGGACAAGGTCAGAGCTTTGTCCGTAGA | 1.78
CCTTACGGGTCACTGACAGGATATAGCATTTGGA | 3.36
ATCTCTAGGTAACGATAGTTCAGTGAATGCAAAT | 0.643
CGTCCACGGTCAATGCTAGGTCAGTGAAAGCATT | 0.36
CCCACTGGGCCATCAGGTCATTGATATCAACGTT | 1.89
TCATATTGGTAATACAGGTGAAAGTCGGCATCTA | 1.12
TAGCCTATGTCATTCAGGGGCCAGTATAGAAAGC | -0.286
ACAGACAGGTGAGTGAAGGTTACTCAGCTGGACG | 0.088
TCGAGTAGGCTAGTCGGGGCATTCAGCCAACATA | -0.402
GATACAGGGTCAGCTAGAGGCCTGAGTATGGAAA | 2.2
TAGCCTAGGTCATGGGCCATTATACCACGCGAAC | 2.27
